Bioassay records: PubChem, Broad Institute
miR122 inh: raises miR-122 sensor activity in Huh7 cells; Huh7 psiCHECK-miR122 Renilla luciferase sensor, 48 h; activation, % at 12.5 µM; AID 623901; hit rate 0.14% among 340,000;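 active = mean activation of 30% or more, with every replicate also reaching 30%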;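 also: higher luciferase signal means stronger suppression of miR-122 activity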
A number is an active result; 0 = inactive. The entries come from a sample that favours hits as a whole.

SMILES | miR122 inh
Cc1ccc(S(=O)(=O)N2CC[C@@H]3[C@@H](CO)Nc4ccc(-c5ccccc5F)cc4[C@@H]32)cc1 | 0
CC(=O)Nc1ccc2c(c1)C(=O)N(C)[C@H]1CC[C@H](CC(=O)NC3CCCCC3)O[C@@H]1CO2 | 63.3
CC(C)CC#Cc1ccc2c(c1)O[C@@H](CN(C)C(=O)NC1CCCC1)[C@H](C)CN([C@@H](C)CO)S2(=O)=O | 0
CC(C)NC(=O)N(C)C[C@@H]1Oc2cc(C3=CCCCC3)ccc2S(=O)(=O)N([C@H](C)CO)C[C@H]1C | 0
C[C@@H]1CN([C@@H](C)CO)C(=O)c2cc(-c3ccc(F)cc3)cnc2O[C@H]1CN(C)Cc1ccc(C(=O)O)cc1 | 0
O=C(C1CC1)N1C[C@H]2[C@@H](c3ccccc31)[C@H](CO)N2C(=O)c1ccccc1F | 33.3
Cc1ccc(CN2CCSc3ccc(C(=O)NCc4ccco4)cc32)cc1 | 0
C[C@@H]1CN([C@@H](C)CO)C(=O)c2cc(C#CC3CCCC3)cnc2O[C@H]1CN(C)C(=O)C1CCC1 | 0
O=C(NC(Nc1ncc(S(=O)(=O)c2ccc([N+](=O)[O-])cc2)s1)(C(F)(F)F)C(F)(F)F)c1ccc(Cl)cc1 | 43.7
C[C@H](CO)N1C[C@H](C)[C@H](CN(C)Cc2cncnc2)Oc2ncc(C#Cc3ccccn3)cc2C1=O | 0
C[C@@H]1CN([C@@H](C)CO)C(=O)c2cc(-c3ccccc3F)cnc2O[C@@H]1CN(C)Cc1ccccc1F | 0
CCCNC(=O)Nc1ccc2c(c1)OC[C@H](C)NC[C@@H](C)[C@H](OC)CN(C)C2=O | 0
COc1ccc(NS(=O)(=O)c2cccc(NC(=O)COc3ccccc3[N+](=O)[O-])c2)cc1 | 0
COCC(=O)NC[C@H]1[C@H](c2ccccc2)[C@@H](CO)N1C(=O)c1ccccc1 | 0
C[C@@H]1CN([C@@H](C)CO)S(=O)(=O)c2ccc(-c3ccc(C(=O)N(C)C)cc3)cc2O[C@H]1CN(C)C | 0
C[C@@H]1CN([C@H](C)CO)C(=O)c2cc(/C=C/c3ccccc3)cnc2O[C@@H]1CN(C)C(=O)C1CCOCC1 | 0
C[C@@H]1CN([C@@H](C)CO)C(=O)c2cc(C#CC3CC3)cnc2O[C@H]1CN(C)Cc1ccncc1 | 0
CN1C(=O)c2cc(NC(=O)c3ccc(C(F)(F)F)cc3)ccc2OC[C@H]2O[C@H](CC(=O)NCc3ccc4c(c3)OCO4)CC[C@H]21 | 33
CCNC(=O)C[C@@H]1CC[C@H]2[C@@H](COc3ccc(NC(=O)Nc4ccc(F)cc4)cc3C(=O)N2C)O1 | 50
C[C@H]1CN([C@@H](C)CO)C(=O)c2cc(C#CC3(O)CCCC3)cnc2O[C@H]1CN(C)S(=O)(=O)c1ccccc1 | 0
O=C(c1cc([N+](=O)[O-])ccc1N1CCOCC1)N1CCN(c2ccccc2)CC1 | 0
C[C@H](O)C#Cc1ccc2c(c1)O[C@H](CN(C)C(=O)Cc1ccccn1)[C@H](C)CN([C@H](C)CO)S2(=O)=O | 0
Cc1ccc(S(=O)(=O)Nc2ccc3c(c2)C(=O)N(C)[C@@H]2CC[C@H](CC(=O)NCCc4ccncc4)O[C@@H]2CO3)cc1 | 45
CCCCCCCCCn1c2c(c(=N)c3c1CCC3)CCC2 | 47.1
CCC(=O)N(C)C[C@@H]1Oc2ncc(C#Cc3ccc(OC)cc3)cc2C(=O)N([C@H](C)CO)C[C@@H]1C | 0
SMILES | miR122 inh
CC(=O)N(C)C[C@@H]1Oc2cc(C#CC3(O)CCCC3)ccc2S(=O)(=O)N([C@@H](C)CO)C[C@@H]1C | 0
COc1ccc(-c2cnc3c(c2)C(=O)N([C@@H](C)CO)C[C@@H](C)[C@@H](CN(C)C(=O)Cc2ccccc2)O3)cc1 | 0
CCC(=O)Nc1ccc2c(c1)OC[C@H](C)N(C(=O)CN1CCOCC1)C[C@H](C)[C@H](OC)CN(C)C2=O | 0
Cc1ccccc1-c1cnc2c(c1)C(=O)N([C@H](C)CO)C[C@@H](C)[C@@H](CN(C)C(=O)c1ccccc1)O2 | 0
Cc1ccc(C2CN=NC23CCc2ccccc2C3=O)cc1 (stereo unspecified) | 51
C[C@H](CO)N1C[C@H](C)[C@H](CN(C)C(=O)c2ccccn2)Oc2ncc(C#Cc3ccccc3)cc2C1=O | 0
C[C@H](O)C#Cc1ccc2c(c1)O[C@@H](CN(C)C)[C@@H](C)CN([C@@H](C)CO)S2(=O)=O | 0
CCC(=O)N1C[C@@H](C)[C@H](OC)CN(C)C(=O)c2ccc(NS(C)(=O)=O)cc2OC[C@@H]1C | 0
Cc1cc(NS(=O)(=O)c2ccc(NC(=O)C(CC(C)C)N3C(=O)c4ccccc4C3=O)cc2)nc(C)n1 (stereo unspecified) | 35
C/C=C/c1cnc2c(c1)C(=O)N([C@H](C)CO)C[C@@H](C)[C@@H](CN(C)C(=O)Cc1cccnc1)O2 | 0
COc1ccc(NC(=O)Nc2ccc3c(c2)OC[C@@H](C)NC[C@@H](C)[C@@H](OC)CN(C)C3=O)cc1 | 0
CCCNC(=O)Nc1ccc2c(c1)OC[C@H](C)N(C)C[C@@H](C)[C@H](OC)CN(C)C2=O | 0
O=CN1CCN(C(=O)c2ccccc2F)CC1 | 33.9
CC1CCCC(NC(=O)COC(=O)c2ccccc2NC(=O)c2ccco2)C1C (stereo unspecified) | 0
CCN1CCN(Cc2ccc(NC(=O)c3cc(NC(=O)c4cc5cccc(OC)c5o4)cc(OC)c3)cc2C(F)(F)F)CC1 | 31
C/C=C/c1ccc2c(c1)O[C@H](CN(C)C(=O)CC1CC1)[C@@H](C)CN([C@H](C)CO)S2(=O)=O | 0
C[C@H]1CN([C@@H](C)CO)C(=O)c2cc(-c3cncnc3)cnc2O[C@@H]1CN(C)Cc1ccccc1 | 0
COCC#Cc1ccc2c(c1)O[C@@H](CN(C)C(C)=O)[C@H](C)CN([C@@H](C)CO)S2(=O)=O | 0
C[C@@H]1CN([C@H](C)CO)C(=O)c2cc(/C=C/c3ccccc3)cnc2O[C@H]1CN(C)C(=O)c1ccncc1 | 0
CC(=O)Nc1ccc(S(=O)(=O)NCCc2ccc(S(N)(=O)=O)cc2)cc1 | 0
C/C=C/c1ccc2c(c1)O[C@H](CN(C)C(=O)Cc1ccccn1)[C@@H](C)CN([C@H](C)CO)S2(=O)=O | 0
O=S(=O)(Nc1ccccc1)c1ccc(Oc2ncc(C(F)(F)F)cc2Cl)cc1 | 0
CCC(=O)N(C)C[C@H]1Oc2cc(C#C[C@H](C)O)ccc2S(=O)(=O)N([C@@H](C)CO)C[C@H]1C | 0
COCC#Cc1ccc2c(c1)O[C@H](CN(C)C(=O)C1CCCCC1)[C@H](C)CN([C@@H](C)CO)S2(=O)=O | 0
C[C@@H]1CN([C@H](C)CO)C(=O)Cc2cc(NC(=O)Nc3ccccc3)ccc2O[C@@H]1CN(C)C(=O)Nc1cccc2ccccc12 | 0
SMILES | miR122 inh
O=C(c1ccccc1)N1C[C@H]2[C@@H](c3ccccc31)[C@@H](CO)N2C(=O)c1cccc(F)c1 | 0
C[C@H](CO)N1C[C@H](C)[C@@H](CN(C)C(=O)C2CCCCC2)Oc2ncc(-c3ccccc3F)cc2C1=O | 0
CCC(=O)N1[C@H](CO)[C@H](c2ccccc2)[C@@H]1CN(CC)C(=O)c1cccc(F)c1 | 0
O=C(Cc1cccc2ccccc12)Nc1ccc(OC(F)F)c(Cl)c1 | 0
C[C@@H]1CN([C@@H](C)CO)C(=O)c2cc(-c3cccnc3)cnc2O[C@@H]1CN(C)S(C)(=O)=O | 0
CC(C)CC#Cc1cnc2c(c1)C(=O)N([C@@H](C)CO)C[C@H](C)[C@@H](CN(C)C(=O)Nc1cccc(F)c1)O2 | 0
